ELG1 DNA repair = qHTS screen for small molecules that inhibit ELG1-dependent DNA repair in human embryonic kidney (HEK293T) cells expressing luciferase-tagged ELG1; HEK293T ELG1-luciferase reporter, luminescence, 16 h; DNA damage induced by 5-fluorouridine; Potency, µM (series often up to 46.1 µM), for inactives: at the top dose activity change, negative = inhibition, usual class: inhibitors; 2.3% of 330,000 active; AID 504467, 2011; note: % is set by controls: 0 for no effect and ±100 for the full control effect; nearly all actives have a fitted effect of over 55% in size
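Overnight (16 hr) co-exposure of 2,000 cells/well to 5-fluorouridine and compound at 37 °C preceded detection. Luciferase was quantified via ONE-Glo luminescence; loss of signal denotes inhibition.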
FLuc modulator = qHTS profiling assay for firefly luciferase inhibitor/activator using purifed enzyme and Km concentrations of substrates (counterscreen for miR-21 project). Luciferin 4-monooxygenase (Photinus pyralis), P08659. purified FLuc, Km substrates, luminescence inhibition. Potency, µM (top dose mostly 57.5 µM), inactives show top-dose activity change, negative = inhibition, most hits filed as inhibitors. 6.9% of 360,000 active. AID 588342, 2011;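 note: plate controls were vehicle for no effect and reference inhibitor for full effect; nearly all actives have a fitted effect of over 55% in size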
Target sequence (P08659 whole entry, looked up): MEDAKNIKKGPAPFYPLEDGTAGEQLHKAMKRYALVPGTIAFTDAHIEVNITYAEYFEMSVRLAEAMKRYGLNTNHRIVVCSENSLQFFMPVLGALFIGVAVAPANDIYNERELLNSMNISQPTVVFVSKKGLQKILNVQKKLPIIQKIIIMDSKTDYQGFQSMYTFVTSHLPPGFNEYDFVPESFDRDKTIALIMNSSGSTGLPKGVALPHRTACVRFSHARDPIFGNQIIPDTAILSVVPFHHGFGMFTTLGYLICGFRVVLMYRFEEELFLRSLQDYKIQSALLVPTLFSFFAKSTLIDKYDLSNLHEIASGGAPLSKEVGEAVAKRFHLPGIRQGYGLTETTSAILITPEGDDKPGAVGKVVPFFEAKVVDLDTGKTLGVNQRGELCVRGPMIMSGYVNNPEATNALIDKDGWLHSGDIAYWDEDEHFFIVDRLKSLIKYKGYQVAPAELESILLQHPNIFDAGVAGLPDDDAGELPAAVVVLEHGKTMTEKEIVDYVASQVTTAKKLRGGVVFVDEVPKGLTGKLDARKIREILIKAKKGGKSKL
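Biochemical qHTS of compounds, final roughly 60 µM downward over six points, against 10 nM purified firefly luciferase using Km concentrations of substrates (10 uM D-luciferin, 10 uM ATP) in Tris acetate pH 7.5 buffer; luminescence output.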
SMN2 splice up = qHTS Assay for Enhancers of SMN2 Splice Variant Expression; AID 1458, 2008; HEK293 SMN2-luciferase splicing reporter, luminescence, 30-36 h; Potency, µM (highest dose often 46.1 µM), for the others: top-dose activity change, positive = activation, actives largely listed as activators; 2.8% of 210,000 active; note: % of control where 0% means no effect; nearly all actives have a fitted effect of over 55% in size
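HEK293 cells carry an SMN2 minigene-luciferase reporter in which exon 7 inclusion puts luciferase in frame. Cells were seeded at 2000 cells/well, attached for 10-12 hours, then exposed to compounds for 30-36 hours at 37C before ONE-Glo luminescence.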
ELG1 genotox = qHTS screen for small molecules that induce genotoxicity in human embryonic kidney (HEK293T) cells expressing luciferase-tagged ELG1 | HEK293T ELG1-luciferase reporter, luminescence, 16 h | Potency, µM (top dose mostly 46 µM), for inactives: top-dose activity change, positive = activation, usual class: activators | 1.3% of 330,000 active; note: % of control where 0% means no effect; nearly all actives have a fitted effect of over 60% in size
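After overnight (16 hr) compound treatment at 37 °C, ELG1-luciferase HEK293T cells were lysed with ONE-Glo; luminescence quantified 30 min later at room temperature.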
Rab9 prom act = qHTS Assay for Rab9 Promoter Activators; Huh7 Rab9 promoter-luciferase reporter, luminescence, 24 h; AID 485297, 2010; 2.8% of 320,000 active; Potency, µM (series often up to 9.22 µM), without a hit: at the top dose activation, negative = inhibition, hits mostly activators; note: % of control where 0% means no effect; nearly all actives have a fitted effect of over 60% in size
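Cells were plated at 1500 per well in reduced-serum medium with 10% FBS and left 2 h. Compound in DMSO was then added for 24 h at 37 °C. Reporter signal was read by luminescence after 10 min with luciferase detection reagent.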
NPC1 prom act = qHTS Assay for NPC1 Promoter Activators | Huh7 NPC1 promoter luciferase reporter, 24 h | Potency, µM (titrated, usually from 9.22 µM), without a hit: at the top dose activation, most hits filed as activators | 2.4% of 320,000 active; note: % of control where 0% means no effect; nearly all actives have a fitted effect of over 60% in size
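Luciferase expression driven by the NPC1 promoter was measured in stably transfected Huh7 cells after a 24 h compound incubation, using a luciferase reagent and a luminescence read.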
The depositor's hits bear a star; ? = inconclusive; . = not tested or not shown; ! = not active in a repeat; [ ] = another dose, or the depositor's remark. A selection: hits, their analogues and other compounds. The true share with any hit is near 9.2%. Calls come from the whole dose curve; as a rule, active = well fitted curve in the direction sought with a large enough effect; inconclusive = small, poorly fitted or top-dose-only effect, or another doubt; inactive = no such curve, though single readings can be large; an effect the other way counts as inactive or inconclusive. Potency is the fitted concentration of half-maximal effect.

SMILES	ELG1 DNA repair	FLuc modulator	SMN2 splice up	ELG1 genotox	Rab9 prom act	NPC1 prom act
Cc1ccc(NCC(=O)N/N=C\C(Br)=C\c2ccccc2)cc1	12.2%	6.8%	8.8%	5.3%	2.7%	-2.1%
O=C(NC(=S)Nc1ccc(O)cc1)C1CCCC1	?	?	.	4.7%	7.0%	3.0%
N#C/C(=C\N1CCCCC1)S(=O)(=O)c1ccc(Cl)cc1	-7.4%	-0.7%	.	-2.1%	-6.2%	-3.6%
Cc1ccc(OCCn2ncc3ccccc3c2=O)c(C)c1	1.8%	-16.4%	.	5.0%	12.5%	5.0%
O=C(Nc1ccc(F)c(Cl)c1)C1CCN(c2ncnc3c2nc2n3CCCCC2)CC1	7.3µM*	9.0%	.	-1.5%[9.26 µM]	-11.1%	-1.8%
O=C(N/N=C/c1ccncc1)c1ccc2c(c1)OCO2	?	26.9µM*	?	-6.1%	15.2%	7.9%
NS(=O)(=O)c1ccc(CNC(=O)C(Cc2ccccc2)NS(=O)(=O)c2ccccc2F)cc1 (stereo unspecified)	0.1%	0.9%	.	-2.2%	2.0%	-4.2%
Nc1cccc(-c2cnc3ccccc3n2)c1	?	7.57µM*	.	9.2µM*	?	2.51µM*
O=c1c2c([N+](=O)[O-])cc([N+](=O)[O-])cc2sn1Cc1ccccc1	13.5%	9.53µM*	.	-1.0%	5.0%	-3.7%
C/C(=N\NS(=O)(=O)c1ccccc1)c1cccc(NC(=O)c2cccc(Cl)c2)c1	-12.3%	23.9µM*	-1.1%	-3.2%	-2.6%	1.8%
Cc1ccc(OCC(=O)NCCc2c[nH]c3ccccc23)cc1	-6.9%	-5.4%	.	-0.5%	-4.0%	-0.1%
C=CCn1c(=O)/c(=C/c2ccc(Cl)cc2)s/c1=C(/C#N)c1nnc2n1CCCCC2	20.6µM*	3.6%	12.4%	-33.2%	0.5%	-3.5%
COc1ccc(-c2csc(C3=C(O)CN(C(C)C)C3=N)n2)cc1OC	7.1%	10.7µM*	7.4%	?	4.1%	-3.3%
COCC(C)NC(=O)CCc1nnc(C2(c3ccc(Cl)cc3)CCC2)o1 (stereo unspecified)	?	23.9µM*	.	?	?	22.4%
O=C(Nc1nc2c(F)cc(F)cc2s1)c1ccco1	?	4.78µM*	.	?	0.447µM*	0.708µM*
O=C(NCc1cccc(F)c1)c1cccc(NC(=O)c2nsc3ccccc23)c1	.	8.49µM*	.	.	.	.
O=C(Nc1nc(-c2ccccc2)cs1)C1CCCN(S(=O)(=O)c2ccccc2)C1 (stereo unspecified)	2.31µM*	-2.3%	-59.7%	-23.6%	9.5%	0.6%
CN1CCN(c2nc(-c3cc4ccccc4o3)cs2)CC1	?	4.78µM*	12.6µM*	?	?	?
COc1ccccc1CNc1nc(-c2ccco2)nn1S(=O)(=O)c1ccc2ccccc2c1	.	-9.3%	.	.	.	.
CC(C)(C)c1ccc(-c2noc(C(=O)NN)n2)cc1	?	?	.	0.9%	18.3%	23.3%
O=C(Nc1cc(-c2ccccc2)[nH]n1)c1ccc(Cl)cc1	?	10.7µM*	.	?	3.16µM*	2µM*
CCCCN(CCCC)CCNC(=O)c1cn(CC)c2ccc(S(=O)(=O)N3CCCC3)cc2c1=O	2.3%	1.9%	.	3.1%	-5.7%	-2.7%
CCN(CC)c1ccc2cc(C(=O)Nc3cccnc3N3CCOCC3)c(=O)oc2c1	2.2%	-16.6%	.	5.6%	-2.0%	-1.7%
CCCCCn1cnc2sc(-c3ccccc3)cc2c1=O	?	6.75µM*	?	13.4%	2.24µM*	2.51µM*
Cc1nc(Nc2nc3ccccc3o2)nc(C)c1C	?	8.49µM*	5.62µM*	?	?	1µM*
SMILES	ELG1 DNA repair	FLuc modulator	SMN2 splice up	ELG1 genotox	Rab9 prom act	NPC1 prom act
Cc1cccc(C)c1NC(=O)CCCN1C(=O)CCn2nc(-c3cn(C)c4ccccc34)cc21	.	-0.5%	.	.	.	.
CCN(CC(=O)NC(=O)Nc1ccccc1F)Cc1ccccc1	17.5%	2.5%	.	18.3µM*	1.1%	-8.2%
C=CCn1c(-c2csc(-c3ccc(OC)c(OC)c3)n2)n[nH]c1=S	-17.0%	2.6%	-5.7%	8.2%	-6.6%	-3.3%
O=S(=O)(N/N=C/c1ccccc1OCc1ccc(Cl)cc1)c1ccccc1	?	?	5.8%	15.4%	1.4%	0.9%
CC1CCc2c(sc(NC(=O)/C=C/c3cccs3)c2C(=O)O)C1 (stereo unspecified)	5.0%	?	.	-13.3%	12.1%	1.3%
COc1ccc(NC(=O)CSc2nc3c(c(=O)[nH]2)CN(Cc2ccccc2)CC3)cc1Cl	.	-3.3%	.	.	.	.
Cc1c(/C(O)=C2/C(=O)C(=O)N(CCN3CCOCC3)C2c2cccs2)cnn1-c1ccccc1 (stereo unspecified)	?	9.53µM*	?	1.84µM*	1.26µM*	4.47µM*
COc1ccc(C(=O)NC(=O)Nc2ncccc2C)cc1	?	16.9µM*	?	?	3.55µM*	?
O=C(Nc1ccc(Cl)c([N+](=O)[O-])c1)c1ccc(NCCCN2CCOCC2)c([N+](=O)[O-])c1	-2.6%	3.0%	-11.7%	3.0%	-13.4%	-12.1%
CCc1ccc(OCC(=O)N2CC(C(N)=O)Oc3ccccc32)cc1 (stereo unspecified)	-19.3%	2.1%	.	0.2%	15.9%	-1.5%
CCCCC(=O)Nc1cnc(NC(=O)c2cccs2)cc1C	?	19µM*	.	?	2µM*	3.16µM*
CCn1cc(/C=C(\NC(=O)c2ccc(OC)cc2)C(=O)N2CCOCC2)c2ccccc21	3.6%	1.6%	.	1.4%	-0.1%	2.0%
Nc1ccc(-c2nc3cc(N)ccc3s2)cc1	?	0.675µM*	.	2.91µM*	0.708µM*	0.501µM*
Fc1ccccc1NC(=S)N/N=C/c1ccccc1Br	?	13.5µM*	11.2µM*	4.47µM*	3.16µM*	?
COc1ccc(NC(=O)c2cc3c(s2)CCC(C)C3)cc1S(=O)(=O)N1CCOCC1 (stereo unspecified)	23.1µM*	?	-65.1%	-15.1%	-17.8%	-8.9%
O=C(CCn1cccn1)Nc1ccc(-c2ccno2)cc1	?	-11.1%	.	11.0%	18.4%	22.1%
